Inconclusive results are not listed. Calls of active or inactive are those of the source. Rule for the calls: active = hit-call score of the fitted dose curve at least 0.9, where 1 is the maximum; inconclusive = response in the unintended direction; inactive = score below 0.9.

From PubChem BioAssay (EPA / NIEHS) come the findings set out here.

One assay is described as follows: Tanguay_ZF_120hpf_MORT_legacy: (Legacy) Oregon State University Tanguay Lab 120 Hour Post-fertilization zebrafish Assay for Mortality (AID 2283633).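 For AC50: fitted as increase in binary mortality versus DMSO negative control.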 In outline: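 Single dechorionated Tropical 5D embryos were held with test chemical (0.64% DMSO final) from 6 to 120 hpf at 28C under foil. Deaths at 24 or 120 hpf were recorded as binary calls, analysed for increase over DMSO controls.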
Turning to `CC(C)(C)c1ccccc1O`, the compound was called inactive.
Same read-out and setting: the value for `Clc1cccc(Cl)c1Cl` was “inactive”.
On to `N#Cc1cccnc1`, for which the result was inactive.
Consider `CCCCCCCCCCCCc1cccc(S(=O)(=O)O)c1`, for which the result was inactive.
Consider `Oc1c(Cl)cc(Cl)cc1Cl`, for which the half-maximal activity concentration (AC50) is 24.9 µM (active).
On to `CN(C)C(=S)S`, for which the result was inactive.
On the same count and under the same terms, under `O=C(O)C1(c2ccc3c(c2)OC[C@H](Cc2ccc(-c4ccccc4)cc2)[C@H]3O)CCCC1` stands “inactive”; under `COc1ccccc1N`, “inactive”.
`O=C(N[C@H]1CN2CCC1CC2)c1ccc2c(c1)OCCO2`: the compound was classed as inactive.
For the compound `Oc1cc(Cl)c(Cl)cc1Cl`, the AC50 is 24.9 µM (active).
Regarding `CC(C)O.CC(C)O.OCCN(CCO)CCO.OCCN(CCO)CCO.[Ti]`, the result was inactive.
With `Cc1cc(C)cc(C)c1`, the call was inactive.
Same read-out and setting: the value for `OCCN(CCO)CCO` was “inactive”; that for `Clc1cccc(Cl)c1` was “inactive”.

Another assay can be described thus: Tanguay_ZF_120hpf_YSE_legacy: (Legacy) Oregon State University Tanguay Lab 120 Hour Post-fertilization zebrafish Assay for Yolk Sac Edema (AID 2283634).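 For AC50: actives raise the incidence of yolk sac edema above the DMSO baseline.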 In outline: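 Single dechorionated embryos were held in sealed plates at 28C with test chemical (0.64% DMSO final) from 6 hpf until 120 hpf. Edema of the yolk sac was then recorded as a binary endpoint; non-mortality endpoints were skipped for dead embryos.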
In the case of `CC(C)(C)c1ccccc1O`, the compound was classed as inactive.
The same measure, in the same setting: under `Clc1cccc(Cl)c1Cl` stands “inactive”.
Same read-out and setting: the value for `N#Cc1cccnc1` was “inactive”.
On the same count and under the same terms, the value for `CCCCCCCCCCCCc1cccc(S(=O)(=O)O)c1` was “inactive”.
Turning to `Oc1c(Cl)cc(Cl)cc1Cl`, the compound was called inactive.
`CN(C)C(=S)S`: the AC50 is 8.26 µM (active).
As to `O=C(O)C1(c2ccc3c(c2)OC[C@H](Cc2ccc(-c4ccccc4)cc2)[C@H]3O)CCCC1`, the outcome was inactive.
On the same count and under the same terms, the value for `COc1ccccc1N` was “inactive”; that for `O=C(N[C@H]1CN2CCC1CC2)c1ccc2c(c1)OCCO2` was “inactive”.
Turning to `Oc1cc(Cl)c(Cl)cc1Cl`, the call was inactive.
In the case of `Cc1cc(C)cc(C)c1`, the compound was classed as inactive.
On the same count and under the same terms, the value for `OCCN(CCO)CCO` was “inactive”; that for `Clc1cccc(Cl)c1` was “inactive”.

Another assay can be described thus: Tanguay_ZF_120hpf_AXIS_legacy: (Legacy) Oregon State University Tanguay Lab 120 Hour Post-fertilization zebrafish Assay for Body Axis Malformation (AID 2283635).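 For AC50: potency for an increased fraction of larvae scored with body axis malformation.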 In outline:
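Each dechorionated embryo was exposed alone from 6 hpf, with DMSO at 0.64% (vol/vol) and trimethyltin chloride 5 uM as positive control. Axis malformation was recorded at 120 hpf unless the embryo had died.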
In the case of `CC(C)(C)c1ccccc1O`, the outcome was inactive.
On to `Clc1cccc(Cl)c1Cl`, for which the compound was classed as inactive.
Take `N#Cc1cccnc1`: the outcome was inactive.
`CCCCCCCCCCCCc1cccc(S(=O)(=O)O)c1`: the call was inactive.
On the same count and under the same terms, under `Oc1c(Cl)cc(Cl)cc1Cl` stands “inactive”.
Turning to `CN(C)C(=S)S`, the AC50 was 0.946 µM (active).
For the compound `O=C(O)C1(c2ccc3c(c2)OC[C@H](Cc2ccc(-c4ccccc4)cc2)[C@H]3O)CCCC1`, the call was inactive.
As to `COc1ccccc1N`, the outcome was inactive.
`O=C(N[C@H]1CN2CCC1CC2)c1ccc2c(c1)OCCO2`: the result was inactive.
Still for that read-out and setting: under `Oc1cc(Cl)c(Cl)cc1Cl` stands “inactive”; under `CC(C)O.CC(C)O.OCCN(CCO)CCO.OCCN(CCO)CCO.[Ti]`, “inactive”; under `Cc1cc(C)cc(C)c1`, “inactive”.
In the case of `OCCN(CCO)CCO`, the outcome was inactive.
Same read-out and setting: the value for `Clc1cccc(Cl)c1` was “inactive”.

The next assay in a line: Tanguay_ZF_120hpf_EYE_legacy: (Legacy) Oregon State University Tanguay Lab 120 Hour Post-fertilization zebrafish Assay for Eye Malformation (AID 2283636).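 Note: binary presence or absence of eye malformation scored by brightfield in 120 hpf larvae.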 In outline: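 Dechorionated Tropical 5D zebrafish embryos, one per well from 6 hpf, static exposure to 120 hpf at 28C, 0.64% DMSO. Eye malformation scored present/absent by brightfield; dead embryos not scored.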
`CC(C)(C)c1ccccc1O`: the result was inactive.
Same read-out and setting: the value for `Clc1cccc(Cl)c1Cl` was “inactive”; that for `N#Cc1cccnc1` was “inactive”; that for `CCCCCCCCCCCCc1cccc(S(=O)(=O)O)c1` was “inactive”.
Same read-out and setting: under `Oc1c(Cl)cc(Cl)cc1Cl` stands “inactive”; under `CN(C)C(=S)S`, “inactive”.
The same measure, in the same setting: the value for `O=C(O)C1(c2ccc3c(c2)OC[C@H](Cc2ccc(-c4ccccc4)cc2)[C@H]3O)CCCC1` was “inactive”; that for `COc1ccccc1N` was “inactive”; that for `O=C(N[C@H]1CN2CCC1CC2)c1ccc2c(c1)OCCO2` was “inactive”.
Regarding `Oc1cc(Cl)c(Cl)cc1Cl`, the compound was classed as inactive.
As to `Cc1cc(C)cc(C)c1`, the outcome was inactive.
As to `OCCN(CCO)CCO`, the compound was called inactive.
The same measure, in the same setting: under `Clc1cccc(Cl)c1` stands “inactive”.

A short description of another assay: Tanguay_ZF_120hpf_SNOU_legacy: (Legacy) Oregon State University Tanguay Lab 120 Hour Post-fertilization zebrafish Assay for Snout Malformation (AID 2283637). In outline: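 Dechorionated tropical 5D wild-type zebrafish embryos exposed statically from 6 to 120 hpf at 28C, one per well, in 0.64% DMSO. Snout malformation scored as present/absent by brightfield at 120 hpf; dead embryos not scored.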
For `CC(C)(C)c1ccccc1O`, the outcome was inactive.
In the case of `Clc1cccc(Cl)c1Cl`, the result was inactive.
In the case of `N#Cc1cccnc1`, the compound was classed as inactive.
For the compound `Oc1c(Cl)cc(Cl)cc1Cl`, the compound was called inactive.
With `CN(C)C(=S)S`, the call was inactive.
On the same count and under the same terms, under `O=C(O)C1(c2ccc3c(c2)OC[C@H](Cc2ccc(-c4ccccc4)cc2)[C@H]3O)CCCC1` stands “inactive”; under `COc1ccccc1N`, “inactive”; under `O=C(N[C@H]1CN2CCC1CC2)c1ccc2c(c1)OCCO2`, “inactive”.
Consider `Oc1cc(Cl)c(Cl)cc1Cl`, for which the call was inactive.
On the same count and under the same terms, the value for `CC(C)O.CC(C)O.OCCN(CCO)CCO.OCCN(CCO)CCO.[Ti]` was “inactive”.
Same read-out and setting: the value for `Cc1cc(C)cc(C)c1` was “inactive”; that for `OCCN(CCO)CCO` was “inactive”.
Same read-out and setting: under `Clc1cccc(Cl)c1` stands “inactive”.

The next assay in a line: Tanguay_ZF_120hpf_JAW_legacy: (Legacy) Oregon State University Tanguay Lab 120 Hour Post-fertilization zebrafish Assay for Jaw Malformation (AID 2283638). In outline: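 Wild-type 5D embryos, chorion removed at 4 hpf, dosed singly from 6 hpf; 28C static, sealed, foil-covered, to 120 hpf. Endpoint: jaw defect yes/no (brightfield); mortality excludes scoring.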
On to `CC(C)(C)c1ccccc1O`, for which the call was inactive.
Consider `Clc1cccc(Cl)c1Cl`, for which the call was inactive.
On the same count and under the same terms, under `N#Cc1cccnc1` stands “inactive”.
Consider `CCCCCCCCCCCCc1cccc(S(=O)(=O)O)c1`, for which the compound was classed as inactive.
Still for that read-out and setting: the value for `Oc1c(Cl)cc(Cl)cc1Cl` was “inactive”.
`CN(C)C(=S)S`: the call was inactive.
With `COc1ccccc1N`, the call was inactive.
Consider `O=C(N[C@H]1CN2CCC1CC2)c1ccc2c(c1)OCCO2`, for which the compound was called inactive.
On the same count and under the same terms, the value for `Oc1cc(Cl)c(Cl)cc1Cl` was “inactive”; that for `CC(C)O.CC(C)O.OCCN(CCO)CCO.OCCN(CCO)CCO.[Ti]` was “inactive”; that for `Cc1cc(C)cc(C)c1` was “inactive”.
For the compound `OCCN(CCO)CCO`, the compound was called inactive.
Take `Clc1cccc(Cl)c1`: the outcome was inactive.
